Laboratory results as given in PubChem BioAssay AID624330 (Southern Research Specialized Biocontainment Screening …, 2012).
In all, about 340,000 compounds went through this assay and about 2,100 (0.62%) were called active.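 How the source made its calls: active means first-screen hits whose inhibition reached a set limit at any dose in the follow-up dose series; inconclusive means inhibition above the set first-screen limit but never retested; inactive means the rest.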 A selection follows. Results with a measured potency or affinity are listed apart.

Target: Rac GTPase-activating protein 1 (Homo sapiens) (UniProt Q9H0H5)
Assay: blockers of MgcRacGAP-driven Rac1 GTP hydrolysis – biochemical, ADP Hunter fluorescence, primary and confirmatory, confirmation (AID 624330);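 further: fluorescence reports GDP produced by GAP-driven GTP hydrolysis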
Conditions: MgcRacGAP-stimulated Rac1 GTP hydrolysis, at 30 µM, active compounds read high, GST-tagged Rac1 F28L mutant substrate

Chain of Rac GTPase-activating protein 1 (Homo sapiens) (Q9H0H5 whole entry, looked up): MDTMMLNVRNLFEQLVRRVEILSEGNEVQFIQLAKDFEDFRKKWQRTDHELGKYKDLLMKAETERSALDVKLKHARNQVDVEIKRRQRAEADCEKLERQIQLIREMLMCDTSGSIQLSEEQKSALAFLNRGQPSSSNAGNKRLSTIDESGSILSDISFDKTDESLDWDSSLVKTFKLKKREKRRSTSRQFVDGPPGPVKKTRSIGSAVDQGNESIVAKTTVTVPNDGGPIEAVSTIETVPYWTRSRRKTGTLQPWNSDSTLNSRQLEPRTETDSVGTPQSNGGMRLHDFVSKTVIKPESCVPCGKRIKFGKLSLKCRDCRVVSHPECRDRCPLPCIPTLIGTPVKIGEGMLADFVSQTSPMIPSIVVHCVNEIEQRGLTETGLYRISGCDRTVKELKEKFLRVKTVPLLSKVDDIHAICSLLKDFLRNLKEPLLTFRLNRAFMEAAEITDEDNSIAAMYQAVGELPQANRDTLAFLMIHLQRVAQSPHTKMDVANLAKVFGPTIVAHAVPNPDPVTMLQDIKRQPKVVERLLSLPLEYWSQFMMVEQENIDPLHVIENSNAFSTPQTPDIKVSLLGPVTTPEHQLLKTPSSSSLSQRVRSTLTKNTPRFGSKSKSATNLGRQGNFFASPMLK

inhibition, inactive:
O=C(CSc1nnc(-c2cccnc2)o1)Nc1ccc(F)cc1 13.2%
Clc1nc(-c2ccccc2)c2ccccc2n1 10.5%
CC(=O)c1cc(Cc2csc(C(C)=O)c2)cs1 1.28%
CN(C(=O)COC(=O)c1cccs1)c1c(N)n(Cc2ccccc2)c(=O)[nH]c1=O 4.09%
Cc1cc(=O)oc2c3c(cc(OCC(=O)NC(Cc4ccc(Cl)cc4)C(=O)O)c12)OC(C)(C)CC3 (configuration not stated) 6.3%
O=C(NCc1ccccc1)NC(=O)c1ccncc1 8.08%
O=C1NC(=S)NC1Cc1ccc(O)cc1 (configuration not stated) 7.3%
CCn1ccnc1CN1CCCCC1C(=O)Nc1ccc(Oc2cccnc2)cc1 (configuration not stated) 10.9%
CC(=O)Nc1ccc(NCc2cccs2)cc1 31.6%
O=C1CC(Nc2ccccc2)C(=O)N1Cc1ccccc1 (configuration not stated) 7.76%
Cc1cccc(CNc2ccc(S(=O)(=O)N3CCCCC3)cc2)c1 2.94%
CC(=O)N1CCN(c2ccc(NC(=O)c3cccc(C)c3)cc2)CC1 -9.43%
O=C(O)c1ccc(NCc2cccs2)cc1 -0.42%
O=C1CC(Nc2ccc(N3CCOCC3)cc2)C(=O)N1CCc1ccccc1 (configuration not stated) 14.7%
CC1CCN(Cc2cc(=O)oc3ccc(C(C)C)cc23)CC1 5.26%
O=S(=O)(N/N=C1\CC(c2ccccc2)Oc2ccccc21)c1ccccc1 (configuration not stated) -7.41%
COc1ccccc1CNC1CCN(Cc2ccccc2)CC1 -3.78%
Fc1ccc(CNC2CCN(Cc3ccccc3)CC2)cc1 -1.76%
Cc1cc(-c2ccccc2)nc(N/N=C/c2ccccc2)n1 4.11%
C/C(=N\Nc1nc2ccccc2nc1C)c1ccccc1O -0.02%
COc1ccc(/C=N/Nc2nc(C)cc(-c3ccccc3)n2)cc1OC 11.1%
Oc1ccc(/C=N/Nc2ccccc2)cc1 12.9%
Cc1cc(-c2ccccc2)nc(N/N=C/c2cccnc2)n1 3.86%
Cc1cc(-c2ccccc2)nc(N/N=C/c2ccccc2F)n1 2.38%
Cc1cc(-c2ccccc2)nc(N/N=C/c2ccc([N+](=O)[O-])cc2)n1 6.88%
COc1ccc(O)c(/C=N/Nc2nc(C)cc(-c3ccccc3)n2)c1 3.11%
CCOC(=O)CN1C(=O)S/C(=C/c2ccc(C)o2)C1=O 13.6%
O=C(CN(CC1CCCO1)C(=O)CCC(=O)Nc1nccs1)NCC1CCCO1 (configuration not stated) -9.34%
O=C1CCc2cc(S(=O)(=O)Nc3cccc(F)c3)cc3c2N1CC3 4.84%
O=C(NCC(c1cccs1)N1CCOCC1)c1cc(S(=O)(=O)N2CCOCC2)c(Cl)cc1Cl (configuration not stated) 2.31%
Cc1occc1-c1nnc(SCCCC(=O)c2ccc(F)cc2)n1C 14.1%
NNC(=S)NCCc1ccccc1 6.19%
CC(C(=O)Nc1ccccc1)N1CCN(c2ccccn2)CC1 (configuration not stated) 7.75%
CC(C(=O)N1CCc2ccccc21)N1CCN(c2ccccn2)CC1 (configuration not stated) 6.14%
O=C(CNC(=O)Cc1ccccc1)NCc1cccc(C(F)(F)F)c1 1.1%
CCN(Cc1ccncc1)C(=O)c1cccs1 -1.7%
O=C(CC1CCCC1)N1CCCC(Nc2cccc(F)c2)C1 (configuration not stated) 7.36%
CC1CC(C)CN(C(=O)Cn2c(=O)n(CCCC(=O)NCc3ccco3)c(=O)c3sccc32)C1 (configuration not stated) 9.26%
CCOc1cc2c(cc1OCC)C(c1ccccc1)N(c1ccccc1)C(=O)C2 (configuration not stated) 1.91%
Cn1c(/C=C/c2ccccc2)nc2ccccc2c1=O 5.36%
CCn1c(/C=C/c2ccccc2)nc2ccccc2c1=O 10.4%
O=c1c2ccccc2nc(N/N=C/c2ccc(O)cc2)n1O 18.1%
C=CCn1c(C)nc2ccccc2c1=O 2.89%
O=c1c2ccccc2nc(/C=C/c2ccc(O)cc2)n1CCc1ccccc1 4.64%
CCN(CC)C(=O)CSc1nc2ccccc2c(=O)n1-c1ccccc1OC -9.96%
CCn1c(/C=C/c2ccc(F)cc2)nc2ccccc2c1=O 8.84%
COc1ccccc1-n1c(SCC(=O)N2CCOCC2)nc2ccccc2c1=O -0.91%
O=C(CSc1nncn1-c1ccccc1)Nc1ccccc1F 3.06%
COc1ccccc1/C=C/C(=O)OCC(=O)N1CCN(S(=O)(=O)c2ccc(C)cc2C)CC1 6.05%
CC(OC(=O)c1ccc(Cl)nc1)C(=O)Nc1ccc(S(=O)(=O)N2CCCC2)cc1 (configuration not stated) 4.67%
C[C@@]12C(=O)N(CC3CC3)CC(=O)N1[C@H](C1CC1)[C@@H]1C(=O)N(c3ccccc3)C(=O)[C@@H]12 7.67%
Cc1cc(C)n2c(SCC(=O)NCc3ccc4c(c3)OCO4)nnc2n1 11.5%
CSCCC(NC(=O)c1ccccc1Br)C(=O)N1CCN(C/C=C/c2ccccc2)CC1 (configuration not stated) 9.7%
COc1ccc(Cl)cc1NS(=O)(=O)N1CCOCC1 6.51%
CC1C(=O)NN=C1C(=O)N/N=C\C(Br)=C\c1ccccc1 (configuration not stated) 20.2%
COc1ccc(OC)c(/C=N/NC(=O)CC2C(=O)NN=C2C)c1 (configuration not stated) 3.85%
CC1C(=O)NN=C1C(=O)N/N=C/c1ccco1 (configuration not stated) 14.2%
COc1ccc(/C=N\NC(=O)C2=NNC(=O)C2C)cc1 (configuration not stated) 13.9%
CC1C(=O)NN=C1C(=O)N/N=C/c1cccs1 (configuration not stated) 17.2%
COc1cc(OC)c(OC)cc1/C=N/NC(=O)CC1C(=O)NN=C1C (configuration not stated) 4.43%
CCOC(=O)C1C(=O)NC(C(=O)OCC)(C(=O)OCC)C1C(C)CC (configuration not stated) 6.57%
CC1CCCC(NC(=O)COC(=O)/C=C/c2ccco2)C1C (configuration not stated) 2.8%
CNCCCOc1cccc(OC(C)C)c1 16.9%
CCc1ccccc1N(C(=O)c1ccco1)C(C(=O)NC1CCCC1)c1cccnc1 (configuration not stated) 4.45%
CN(CC(=O)NCC1CCCO1)S(=O)(=O)c1ccc(Br)cc1 (configuration not stated) 7.12%
C/C(N)=C(/C#N)C(=O)COC(=O)C1CCN(S(=O)(=O)c2cccs2)CC1 -1.72%
CC(=O)Nc1ccc(C(=O)N2CCc3cc4c(cc3C2C)OCCCO4)cc1 (configuration not stated) 1.24%
COC(=O)C[C@H]1C[C@@H]2c3cc(NC(=O)Nc4ccc(F)cc4)ccc3O[C@@H]2[C@@H](CO)O1 7.07%
O=c1[nH]n(-c2ccccc2)c(=O)c2ccccc12 -1.66%
O=c1ccc(=O)n(-c2ccccc2)[nH]1 2.41%
O=C(O)CSCC(=O)Nc1ccc(C(=O)O)cc1 7.72%
COc1cc(CNCCO)ccc1OCCc1ccccc1 5.16%
O=C(O)c1ccccc1Nc1ccccc1C(=O)O 2%
COc1cccc(Nc2ccccc2C(=O)O)c1 7.48%
CC(Oc1ccccc1)C(=O)Nc1cccc(F)c1 (configuration not stated) 3.1%
Cc1cc(N)cc(C)c1-c1c(Br)cc(N)cc1Br 10.2%
Cc1cc(C)cc(N)c1 6.83%
O=C(CCC(=O)OCc1cccc([N+](=O)[O-])c1)Nc1ccccc1Cl 2.82%
COc1ccc(C(=O)NCCc2nnc3ccc(SCC(=O)NCc4ccc(F)cc4)nn23)cc1 -0.6%
Cc1onc(-c2ccccc2Cl)c1C(=O)NNC(=O)c1nn(C)cc1Cl 1.82%
O=C(c1cc(COc2ccc(F)c(F)c2)on1)N1CCN(C/C=C/c2ccccc2)CC1 -6.39%
Nc1nc(N)c2cc(Sc3ccc(Cl)cc3)ccc2n1 11.7%
Nc1nc(N)c2cc(Sc3cccc(C(F)(F)F)c3)ccc2n1 5.58%
Cc1nc(Cc2nnc(SCC(=O)N3CCN(c4ccccc4)CC3)o2)cs1 5.08%
Cc1nc(Cc2nnc(SCC(=O)N3CCN(c4ccc(F)cc4)CC3)o2)cs1 0.95%
CC(C)(C)C(=O)Nc1nc(=S)ss1 11.6%
CC(=O)Nc1nc(=S)ss1 12.7%
